# Bioassay records from PubChem.
# Tau fibril FP: inhibitors of human tau fibril formation. P10636. K18 P301L tau heparin fibrillization, Alexa594 FP, 6 h. Potency, µM (doses to about 57.7 µM), hits mostly inhibitors. hit rate 0.39% among 280,000; further: nearly all actives have a fitted effect of over 55% in size
# Target sequence (P10636 561-689 P618L limits assumed): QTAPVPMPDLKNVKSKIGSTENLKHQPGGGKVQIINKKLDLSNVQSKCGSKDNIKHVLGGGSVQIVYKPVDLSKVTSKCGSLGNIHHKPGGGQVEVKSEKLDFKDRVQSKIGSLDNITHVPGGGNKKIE
#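 Quantitative HTS format: compounds meet 15 uM recombinant K18 P301L tau and Alexa 594-tau tracer in 100 mM sodium acetate pH 7; 20 uM heparin triggers fibrillization at 37 C over 6 hr; FP gives the signal.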
# Tau fibril ThT: tau fibrillization inhibition (ThT binding) | AID 1460 | P10636 | hit rate 2.1% among 270,000 | Potency, µM (top dose mostly 57.4 µM), most hits filed as inhibitors | recombinant tau K18 P301L, heparin-induced fibrillization, ThT fluorescence; further: nearly all actives have a fitted effect of over 55% in size
#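 Heparin-induced (20 uM) aggregation of recombinant human K18 P301L tau, 15 uM unlabeled with 0.24 uM labeled, pH 7 acetate buffer, 6 hr at 37 C with compound. Fibrils quantified by 30 uM ThT fluorescence after 1 hr ambient incubation.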
# Tau fluor cs: counter-screen for tau fibril formation inhibitors; hit rate 0.93% among 280,000; tau K18 P301L Alexa594 fluorescence, heparin fibrillization; Potency, µM (titrated, usually from 57.7 µM); further: nearly all actives have a fitted effect of over 55% in size
#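 Human tau K18 P301L (15 uM unlabeled, 0.24 uM Alexa 594-labeled) in 100 mM sodium acetate pH 7 with 20 uM heparin, 6 hr at 37 C. ThT 30 uM added, 1 hr ambient; Alexa 594 FP and total fluorescence read at 555/632 nm.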
# ALDH1A1 inh: inhibitors of human aldehyde dehydrogenase 1A1 | P00352 | Purified ALDH1A1, NADH fluorescence, propionaldehyde substrate | Potency, µM (top dose mostly 75.3 µM), usual class: inhibitors | hit rate 7.3% among 220,000 | AID 1030; active means well fitted inhibition curve with a large enough effect, not every such curve was filed as active; inconclusive means small, poorly fitted or top-dose-only effect, or another doubt; inactive means no such curve, though single readings can be large or run the other way
# KDM4E inh: inhibitors of human JMJD2E histone demethylase | JMJD2E catalytic domain, FDH-coupled NADH fluorescence (FDH is formaldehyde dehydrogenase) | Potency, µM (doses to about 57.1 µM), actives largely listed as inhibitors | hit rate 1.6% among 230,000; active means well fitted inhibition curve with a large enough effect, not every such curve was filed as active; inconclusive means small, poorly fitted or top-dose-only effect, or another doubt; inactive means no such curve, though single readings can be large or run the other way; further: nearly all actives have a fitted effect of over 50% in size
# Target sequence (B2RXH2 1-337 limits assumed): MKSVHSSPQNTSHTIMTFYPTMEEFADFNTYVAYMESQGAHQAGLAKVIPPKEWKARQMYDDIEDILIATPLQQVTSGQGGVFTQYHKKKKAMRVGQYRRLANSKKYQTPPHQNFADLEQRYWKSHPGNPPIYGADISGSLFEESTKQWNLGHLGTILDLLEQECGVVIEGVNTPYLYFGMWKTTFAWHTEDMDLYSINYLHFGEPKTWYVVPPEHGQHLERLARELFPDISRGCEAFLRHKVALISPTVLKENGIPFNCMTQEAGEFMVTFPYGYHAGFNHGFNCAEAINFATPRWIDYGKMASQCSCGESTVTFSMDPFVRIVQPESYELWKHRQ
# HPGD block: inhibitors of human 15-hydroxyprostaglandin dehydrogenase (HPGD). purified HPGD, NADH fluorescence kinetic, PGE2 substrate. P15428. hit rate 4.3% among 150,000. Potency, µM, hits mostly inhibitors. AID 894; active means well fitted inhibition curve with a large enough effect, not every such curve was filed as active; inconclusive means small, poorly fitted or top-dose-only effect, or another doubt; inactive means no such curve, though single readings can be large or run the other way
#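 20 nM HPGD preincubated 15 min at room temperature with compound in 50 mM Tris-HCl pH 8, 0.01% Tween 20. Started with 1 mM NAD+ and 30 uM prostaglandin E2; NADH fluorescence (360/450 nm) read 5 times over 30-s intervals, last minus first.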
# A number is an active result; i = inactive; ? = inconclusive; nt = no result given; ! = not active in a repeat; [ ] = another dose, or the depositor's remark. Shown are actives, neighbours in structure and some others; about 9.9% of the full set was active somewhere. Unless noted, the call rests on the fitted dose curve; in most records, active means well fitted curve in the direction sought with a large enough effect; inconclusive means small, poorly fitted or top-dose-only effect, or another doubt; inactive means no such curve, though single readings can be large; an effect the other way counts as inactive or inconclusive.
SMILES,Tau fibril FP,Tau fibril ThT,Tau fluor cs,ALDH1A1 inh,KDM4E inh,HPGD block
COc1ccc(C)cc1NC(=O)C1CCN(S(=O)(=O)c2ccc3[nH]c(=O)oc3c2)CC1,i,i,i,nt,nt,nt
COc1ccccc1COn1c(=O)c(-c2ccco2)[n+]([O-])c2ccccc21,i,?,i,22.4µM,?,nt
Cc1ccc(NC(=O)CNc2ccc(OC(C)C)cc2)cc1,i,?,i,7.1µM,i,i
CCCCOC(=O)Nc1nnc(C(C)C)s1,i,i,i,i,i,nt
O=C(CCSc1ccccc1)NCCSCc1ccccc1,i,i,i,?,i,14.1µM
O=C1NC(=S)N/C1=C/c1cc([N+](=O)[O-])ccc1O,i,16µM,i,5µM,i,?
CCOC(=O)Cc1ccc(NC(=O)N2CC(C)Oc3ccc(Cl)cc32)cc1 (stereo unspecified),i,i,?,nt,nt,nt
CC(=O)Nc1ccc(-c2ccc(NC(C)=O)cc2)cc1,i,i,i,i,i,nt
O=C(N/N=C/C1CC2CCC1C2)c1c[nH]c2ccccc12 (stereo unspecified),i,?,i,14µM,i,nt
COc1ccc(Oc2ncc3nc(C)c(=O)n(-c4ccc(OC)cc4)c3n2)cc1,nt,nt,nt,?,nt,i
CC(C)(C)c1ccc(C(=O)Nc2sc3c(c2C#N)CCC(C(C)(C)C)C3)cc1 (stereo unspecified),i,i,i,nt,nt,nt
CCOc1ccc2nc(NC(=O)Nc3ccccc3)sc2c1,i,?,?,i,i,i
COC(=O)c1ccc(CNC(=O)COC(=O)CC23CC4CC(CC(Br)(C4)C2)C3)cc1,i,i,i,12.6µM,i,i
CC1(C)CC(=O)C2=C(C1)N=C1SCCC(=O)N1C2c1cccc([N+](=O)[O-])c1 (stereo unspecified),i,i,i,10µM,i,nt
O=C(CSc1ccccc1)Nc1ccc(S(=O)(=O)NCC2CCCO2)cc1 (stereo unspecified),i,i,i,22.4µM,i,?
O=C(CN(Cc1cccs1)C(=O)CNS(=O)(=O)c1ccccc1)NC1CCCC1,i,i,i,i,i,nt
Cc1cc(C)c(S(=O)(=O)/N=C2/C=C(Sc3ncn[nH]3)C(=O)c3ccccc32)cc1C,i,i,i,1.78µM,i,0.891µM
Cc1ccc2ccccc2c1[N+](=O)[O-],nt,nt,nt,i,nt,i
COc1cc(C(=O)Nc2cc(-c3cn4cccnc4n3)ccc2C)cc(OC)c1OC,i,i,i,?,?,nt
COc1ccc(N=CC2=C(O)CC(C)(C)CC2=O)cc1OC,i,i,i,nt,i,nt
COc1ccc(N/N=C(/C)c2cnnc(-c3ccccc3)n2)cc1,i,2.8µM,?,9.5µM,i,i
COc1ccc(CCNC(=O)Cc2c(C)c3c(cc(C)c4c(C)c(C)oc43)oc2=O)cc1,i,i,i,nt,nt,nt
Brc1cc2[nH]cnc2c2ccccc12,i,?,?,14µM,i,22µM
COc1cc(OC)c2c(-c3cccc(-c4ccc(OC)c(F)c4)c3)cc(=O)oc2c1,i,i,i,?,nt,?
CC1CCN(c2nn3c(=O)c(C(=O)NCCc4ccc(Cl)cc4)cnc3s2)CC1,i,i,i,nt,nt,nt
SMILES,Tau fibril FP,Tau fibril ThT,Tau fluor cs,ALDH1A1 inh,KDM4E inh,HPGD block
CC1=C(\C=C/C(C)=C/C=C\C(C)=C\C(=O)O)C(C)(C)CCC1,?,32µM!,i,35µM!,i,i
CCCCNc1nc(C)nc2c1nc(-c1ccccc1)n2CCN1CCCC1,i,i,i,?,?,?
O=C(c1cnccn1)N1CCC[C@@]2(CCN(c3ccccn3)C2)C1,nt,nt,nt,i,nt,i
O=C(NNC(=O)c1ccc[nH]1)Nc1cc(Cl)cc(Cl)c1,i,nt,i,nt,i,nt
CCCOC(=O)c1ccc(Oc2cn[nH]c2-c2ccc(O)cc2O)cc1,?,?,5.01µM[quencher],?,?,nt
Cn1c(SCC(=O)N2CCOCC2)nnc1-c1cccc(NC(=O)c2ccccc2F)c1,i,i,i,25.1µM,i,i
O=C(N/N=C/c1cc(Cl)ccc1O)c1ccncc1,i,i,i,nt,13µM,nt
CC(Cc1cccs1)NC(=O)Nc1ccc(Cl)c(Cl)c1 (stereo unspecified),25µM,i,?,?,i,i
